# Screens: PubChem, several laboratories
# This is a sample that favours compounds with a hit; in the whole collection about 3.5% have one here.
# M1 PAM – potentiates human M1 receptor response to acetylcholine. CHO-K1 hM1, Fluo-8 calcium fluorescence, ACh EC20; 0% = ACh EC20, 100% = maximal ACh. activation, % at 3 µM. 360,000 compounds, 0.088% hits. AID 588819; in the data active = activation above about 19%, passing the limit was not always enough
# ATG4B inhibitor – inhibitors of human ATG4B cysteine protease | inhibition, % at 8.33 µM | 340,000 compounds, 0.51% hits | ATG4B cleavage of LC3-PLA2, NBD-HPC fluorescence, 1 h | AID 504462 | Q9Y4P1; in the data active = inhibition above about 40%
# Target sequence (Q9Y4P1 whole entry, looked up): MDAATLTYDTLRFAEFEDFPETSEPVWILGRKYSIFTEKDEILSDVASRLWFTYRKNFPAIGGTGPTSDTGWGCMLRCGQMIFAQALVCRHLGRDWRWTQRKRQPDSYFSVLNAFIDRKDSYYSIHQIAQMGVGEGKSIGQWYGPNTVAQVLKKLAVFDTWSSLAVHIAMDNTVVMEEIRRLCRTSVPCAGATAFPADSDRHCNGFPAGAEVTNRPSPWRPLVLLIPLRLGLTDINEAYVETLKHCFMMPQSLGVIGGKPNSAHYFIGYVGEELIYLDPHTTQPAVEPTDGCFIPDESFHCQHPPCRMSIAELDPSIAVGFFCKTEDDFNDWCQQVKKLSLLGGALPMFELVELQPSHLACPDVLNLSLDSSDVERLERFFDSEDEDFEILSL
# CHRM1 agonist – activates human CHRM1 receptor | 360,000 compounds, 0.33% hits | P11229 | AID 588814 | CHO-K1 hM1, Fluo-8 calcium fluorescence, agonist mode; 0% DMSO, 100% acetylcholine EC100 | activation, % at 3 µM;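 active = activation above the run's mean compound activation plus 3 SD, cut at about 16% in these data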;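 also: peak over basal fluorescence ratio within a 140 s kinetic read after compound addition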
# CHRM1 antagonist – human CHRM1 antagonism; P11229; CHO-K1 hM1, Fluo-8 calcium fluorescence, ACh EC80 antagonist; inhibition, % at 3 µM; 360,000 compounds, 1.3% hits;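 active = percent inhibition above its own plate's cutoff, namely the mean of that plate's compound wells plus 3 SD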;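 also: peak over basal fluorescence ratio during 140 s after agonist addition; 0% = ACh EC80 plus DMSO and 100% = DMSO alone without agonist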
# SKN-1 block – C. elegans SKN-1 inhibition | AID 624304 | inhibition, % at 21.8 µM | C. elegans VP596 Pgst-4::GFP/RFP ratio, acrylamide-induced, 24 h | 360,000 compounds, 0.49% hits;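 active = interference check ratio from 0.5 to 1.5 plus GFP to RFP signal ratio inhibition reaching or exceeding a fixed threshold, cut at about 30% in these data, passing the limit was not always enough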
# Myeloid diff 2 – myeloid differentiation induction | ER-HoxA9 myeloid progenitors, lysozyme-GFP differentiation, flow cytometry | calls only at 10 µM | 360,000 compounds, 1% hits;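 active = normalized GFP-positive differentiation at or above the plate's own cutoff, the solvent-only control mean plus 3 SD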;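 also: cells exposed to compound for four days before flow analysis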
# Numbers without * were called inactive; i = inactive; ? = inconclusive; nt = not tested or not shown; + = active, no number.
SMILES,M1 PAM,ATG4B inhibitor,CHRM1 agonist,CHRM1 antagonist,SKN-1 block,Myeloid diff 2
Cc1cc2ccccc2n1CCNC(=O)c1ccc(Br)o1,-4,-4,-5,2,37*,i
CC(C)(C)OC(=O)NCCCC[C@H](NC(=O)c1nc[nH]c1C(=O)NCc1ccc(CNC(=O)OC(C)(C)C)cc1)C(=O)OC(C)(C)C,-3,-22,-5,7,14,i
CC1(c2ccc([N+](=O)[O-])cc2)NC(=O)N(CC(=O)c2ccc3c(c2)OCO3)C1=O (stereo not given),1,2,37*,-1,-4,i
COCCN(C(=S)Nc1cc(C)cc(C)c1)C(C)c1ccco1 (stereo not given),26*,-1,-3,0,5,i
O=C1NC(c2ccccc2)CCO1 (stereo not given),29*,3,3,-23,-1,i
N#CCCSc1ccccc1NC(=O)c1cc(=O)c2ccccc2o1,3,-6,-2,-8,16,i
CC(C)=CCN1CCN(Cc2nc(-c3ccccc3)cs2)CC1CCO (stereo not given),-22,-13,-7,34*,-4,i
CN1CCN(C(=O)CN(C2CCCCC2)S(=O)(=O)c2ccc(Br)cc2)CC1,-2,-9,18*,2,-11,i
COc1cccc(C2CC3(CC(C)(C)NC(=S)N3)Oc3cc(O)ccc32)c1 (stereo not given),5,-1,-5,-11,7,i
CC1CCC(C(C)C)C(OCC[N+](C)(C)C)C1 (stereo not given),-22,9,-10,100*,-5,i
CCCCN(CC)S(=O)(=O)c1ccc2c(c1)n(C)c(=O)c(=O)n2C,-2,-1,-2,3,-3,i
O=C(N/N=C/c1ccco1)C1CCCC1,9,-1,-1,-4,3,i
CCN(CC(=O)NCc1ccc(F)cc1)CC(=O)Nc1ccccc1-c1ccccc1,4,10,-1,-4,-18,+
O=[N+]([O-])c1ccc(NC(=S)NCCc2ccc(Cl)cc2)cc1,-11,-5,1,35*,5,i
CC(C)(C)NC(=O)c1ccc2c(c1)C1C3CCC(C3)C1C(c1ccccc1)N2 (stereo not given),-6,5,-8,-5,11,i
c1ccc(-c2noc(-c3cccnc3)n2)nc1,5,-6,-2,-7,2,+
CS(=O)(=O)N1CCCC(c2nc(-c3ccc(S(=O)(=O)NCc4ccccc4)cc3)no2)C1 (stereo not given),-18,-2,3,36*,-1,i
CCCCN(C(=O)Cc1ccc(S(=O)(=O)N2CCOCC2)s1)c1c(N)n(CCCC)c(=O)[nH]c1=O,5,-3,-3,-5,12,i
CC12CC3CC(C)(C1)CC(C(=O)NCc1ccncc1)(C3)C2,1,2,-8,-6,12,i
CC(OC(=O)c1ccccc1C(=O)N(C)c1ccccc1)C(=O)Nc1ccc(C(N)=O)cc1 (stereo not given),5,-5,1,-6,5,i
C[C@H]1CN([C@@H](C)CO)C(=O)CCCn2cc(nn2)CO[C@@H]1CN(C)S(=O)(=O)c1ccc(C#N)cc1,3,nt,-4,-16,-7,i
O=C(CCc1ccccn1)N1CCCC(Nc2cccc(F)c2)C1 (stereo not given),8,26,27*,-1,8,?
COC(=O)c1cccc(C23CC4(C2)[C@H](CN(C)[C@@H]4c2ccccc2)C3c2ccccc2)c1 (stereo not given in full),-39,-1,-14,64*,10,i
COc1ccccc1NS(=O)(=O)c1cccc(NC(=O)Nc2ccccc2)c1,-21,4,6,59*,6,i
N#CCC(=O)N1CCN(Cc2ccc3c(c2)OCO3)CC1,18,0,0,-20,-6,i
SMILES,M1 PAM,ATG4B inhibitor,CHRM1 agonist,CHRM1 antagonist,SKN-1 block,Myeloid diff 2
COc1ccc(NC(=O)c2ccc(CN3CCN(c4ccccc4)CC3)cc2)cc1,-6,-8,-2,3,-6,i
C[C@]12CCC(=O)C[C@@H]1CC[C@@H]1[C@@H]2CC[C@]2(C)C=CC[C@@H]12,3,-6,-1,-31,-21,i
Cc1cc[n+](CC(=O)c2ccc(NC(=O)c3ccccc3)cc2)cc1,-12,0,-6,32*,3,i
c1ccc(-c2csc(Nc3ccccn3)n2)cc1,8,5,-5,-12,67*,i
CN(C)c1ccc(N/C=C/C(=O)c2ccco2)cc1,5,0,-3,-11,39*,i
Cc1c(C(=O)N2CCCC2)c(S(=O)(=O)NCCc2ccccc2)c(C)n1C,11,0,-3,-10,12,i
CCOC(=O)C1=C(COC(=O)/C=C/c2ccccc2F)NC(=O)NC1C (stereo not given),-13,1,0,27*,3,i
COc1ccc(/C=C2/SC(=S)N(CCCC(=O)Nc3ccccc3C(=O)O)C2=O)cc1,12,7,-1,-7,-5,i
CC(NC(=O)c1ccco1)C(c1cccs1)N1CCN(c2ccccc2F)CC1 (stereo not given),19,8,-7,9,6,+
O=C(Nc1ccc(-c2nc3ccccc3[nH]2)cc1)c1ccc2c(c1)OCO2,-1,-34,-4,2,2,i
O=C(NC1CCCCCCC1)c1ccc2c(c1)OCO2,9,-6,-4,-17,-23,i
O=C(Nc1ccc2c(c1)OCCO2)c1c(Cl)cccc1Cl,-17,nt,-5,32*,13,i
OC1(C#CCN2CCCC2)c2ccccc2-c2ccccc21,-25,-10,-9,85*,-18,i
COc1ccc(C(O)CNc2ccc(C)cc2)cc1 (stereo not given),8,-5,-3,-6,36*,i
CC[C@]12C(=O)N(C)C[C@H]([C@@H]3C(=O)N(C)C(=O)[C@@H]31)N2C(=O)c1ccc(C)cc1,23,-6,1,-20,1,i
Cc1cc(C)n2c(SCc3c(C)noc3C)nnc2n1,0,-3,-5,-2,33*,i
Cc1c(OCc2ccccc2)cccc1OCc1ccccc1,4,5,0,-4,29,i
CCOC(=O)C1=C(C)N=c2sc(=Cc3ccc(OCC(=O)O)cc3)c(=O)n2C1c1ccc(Cl)cc1 (stereo not given),0,nt,-2,2,3,i
CCOC(=O)C1=CNS(=O)(=O)NC1c1ccc(C)cc1 (stereo not given),4,-1,-4,-3,3,i
CCOC(=O)/C(C#N)=C/c1c(N2CCN(Cc3ccc4c(c3)OCO4)CC2)nc2c(C)cccn2c1=O,-4,28,-8,5,4,i
